From PubChem BioAssay
Entries with a potency or affinity are not part of this list. Calls of active or inactive are those of the source. Cut-off not given; nearly all actives show IC50 up to about 0.91 µM.

target: Calcium-dependent protein kinase 4 (Plasmodium falciparum (isolate 3D7)) (UniProt Q8IBS5); assay: PfCDPK4 kinase inhibitors, biochemical, TCAMS library (AID 1159588); conditions: recombinant PfCDPK4, Kinase-Glo ATP depletion luminescence
Sequence (Q8IBS5 whole entry, looked up): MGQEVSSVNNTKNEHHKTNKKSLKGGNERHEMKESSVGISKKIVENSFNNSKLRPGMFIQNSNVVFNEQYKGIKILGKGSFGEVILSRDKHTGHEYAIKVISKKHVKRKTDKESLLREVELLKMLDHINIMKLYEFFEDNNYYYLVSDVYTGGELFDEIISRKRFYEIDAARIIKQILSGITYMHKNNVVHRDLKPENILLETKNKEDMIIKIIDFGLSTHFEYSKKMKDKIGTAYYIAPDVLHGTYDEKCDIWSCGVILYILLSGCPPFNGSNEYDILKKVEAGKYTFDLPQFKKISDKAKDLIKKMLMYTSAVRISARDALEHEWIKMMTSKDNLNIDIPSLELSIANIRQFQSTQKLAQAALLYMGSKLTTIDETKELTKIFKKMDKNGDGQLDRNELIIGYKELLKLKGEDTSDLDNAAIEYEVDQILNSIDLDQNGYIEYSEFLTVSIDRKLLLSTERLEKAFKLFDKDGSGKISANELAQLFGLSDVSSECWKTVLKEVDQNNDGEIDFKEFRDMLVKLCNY

outcome, inactive:
N#Cc1cccc(C(=O)Nc2cccc(-c3ccc(C(=O)Nc4cccnc4)cc3)c2)c1
Cc1ccc(Cl)cc1NC(=O)c1c(-c2ccccc2Cl)noc1C
COc1cc(C)c(C(O)CNC(C)CCc2ccccc2)cc1C (stereo not given)
Cc1cc(N(C)C)nc(Nc2ccc(NS(=O)(=O)c3ccccc3)cc2)n1
c1ccc(-c2cccc(-c3ccccn3)n2)nc1
Cc1cc(NC2CCCC2)nc(Nc2ccccc2C)n1
CC1CCN(c2nc(C(=O)Nc3cccc4c3CCCC4)c(C(C)C)s2)CC1
Cc1cc(N[C@@H](CC(C)C)C(=O)NCCc2ccccc2)nc(NCCc2ccc(F)cc2)n1
CCCNC(=O)C1Cc2cc(OC)c(OC)cc2C2(N1)C(=O)N(Cc1cccc(OC)c1)c1ccccc12 (stereo not given)
Cc1cc(NC(=O)CCCN2CCN(c3cccc(Cl)c3Cl)CC2)ccc1N1CCN(C(C)C)CC1
CN1C(C)(C)CC(NC(=O)c2ccc(-c3nc4ccc(Cl)cc4[nH]3)cc2)CC1(C)C
Cc1cccc(CNc2nc(C)cc(N[C@@H](CC(C)C)C(=O)NCCOc3ccccc3)n2)c1
COc1ccc(CCNC(=O)c2cc3c(=O)n4cccc(C)c4nc3n(C)c2=N)cc1
COc1ccc2nccc([C@@H](O)CN3CCC(NC(=O)C(c4ccsc4)N4CCN(c5ccccc5)CC4)CC3)c2c1 (stereo not given in full)
CCOc1ccc(-n2nc3c(Cl)nnc(-c4ccccc4)c3c2-c2ccccc2)cc1
CCCNCc1ccc(-c2ccc(CN(CCOC)C(=O)c3ccco3)cc2)nc1
Cc1nc(N)nc(N)c1OCc1cccc2ccccc12
O=C(Nc1ccc(OC(F)(F)F)cc1)Nc1ccc([N+](=O)[O-])cc1
CC(C)(C)CCN1CCC(NC(=O)c2ccc(-c3cccc(C(F)(F)F)c3)s2)CC1
C=CCNC(CCCCC)c1ccc(OCCOc2ccc(C(CCCCC)NCC=C)cc2)cc1 (stereo not given)
CC(C)(C)c1ccc(NC(=O)c2cccc(CN3CCCN(Cc4cccc(O)c4)CC3)c2)cc1
O=C(Nc1ccc(C(F)(F)F)cc1)c1ccc(S(=O)(=O)NC2CCCN(CC3CCCCC3)C2)cc1 (stereo not given)
Cc1ccoc1C(=O)Nc1ccc(-c2cccc(-c3nc4c(C)cccc4[nH]3)c2)cc1
CS(=O)(=O)N(c1ccc(F)cc1)c1cc(C(=O)N[C@@H](Cc2ccccc2)[C@H](O)CNCc2cccc(C(F)(F)F)c2)cc(N2CCCC2=O)c1
Cc1[nH]nc2ccc(-c3cc(OC[C@@H](N)Cc4ccccc4)cnc3-c3ccc(OCc4cccc(F)c4)cc3)cc12
Cc1ccc2[nH]c(-c3ccc(/C=C/C(=O)NC4CCN(Cc5ccccc5)CC4)cc3)nc2c1C
CN1CCN(CCCNCc2cccc(-c3ccc(CNCCc4ccccc4)cc3)c2)CC1
O=C(Nc1ccc2oc(-c3ccc(Br)cc3)nc2c1)c1ccc([N+](=O)[O-])o1
N#Cc1ccc(-c2ccc(C(=O)NCCCCN3CCC(c4ccc5c(c4OCC(N)=O)CCCC5)CC3)nc2)cc1
CCN(CC)CCN1C(=O)c2oc3ccc(Cl)cc3c(=O)c2C1c1ccc(SC)cc1 (stereo not given)
O=[N+]([O-])c1cccc(-c2nc(-c3ccc(Br)cc3)[nH]c2-c2ccc(Br)cc2)c1
COc1cccc(CN2CCC3(CC2)CN(C(=O)Nc2ccc(Cl)c(Cl)c2)C3)c1
COc1ccc(C(=O)O)cc1OCc1ccccc1
CNCCNC(=O)C1Cc2c([nH]c3c(C)cccc23)C(c2ccc(Cl)c(Cl)c2)N1 (stereo not given)
Cc1cc2ncc(C(N)=O)c(Nc3ccc(N4CCOCC4)cc3)c2cc1S(C)(=O)=O
NC1=NC(=O)C(=Cc2cn(-c3ccccc3)nc2-c2cccc(S(=O)(=O)N3CCCC3)c2)S1
N#Cc1ccc(S(=O)(=O)N2C(c3cccc([N+](=O)[O-])c3)C(C(=O)c3ccccc3)N(C3CCCCC3)C2c2cccc([N+](=O)[O-])c2)cc1 (stereo not given)
Nc1ncc(-c2ccccc2)cc1/C=C/c1cccnc1
O=C(/C=C/c1ccc(Cl)cc1)NCCCCCN1CCCN(C(=O)Nc2ccc(F)c(Cl)c2)CC1
Ic1cc(Nc2ncnc3ccsc23)ccc1OCc1ccccc1
